Screening data deposited in PubChem BioAssay by National Center for Advancing Translational Sciences (NCATS).
The list is not random: actives were taken first. Their share in the collection is about 12%.
HP1b binding inh – HTS for Inhibitors of HP1-beta Chromodomain Interactions with Methylated Histone Tails; Chromobox protein homolog 1 (Homo sapiens), P83916; AlphaScreen HP1-beta / biotin-H3K9me3 peptide binding; Potency, µM (titrated, usually from 114 µM), for inactives: at the highest dose activity change, negative = inhibition, most hits filed as inhibitors; 390,000 tested, 0.56% active; further: nearly all actives have a fitted effect of over 70% in size
Target sequence (P83916 whole entry, looked up): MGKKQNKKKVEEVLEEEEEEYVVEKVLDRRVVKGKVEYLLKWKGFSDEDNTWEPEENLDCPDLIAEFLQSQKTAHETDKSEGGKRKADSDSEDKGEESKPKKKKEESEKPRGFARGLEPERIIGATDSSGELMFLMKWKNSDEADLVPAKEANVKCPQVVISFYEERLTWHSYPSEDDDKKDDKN
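Compound inhibition of the preformed complex between 50 nM HP1-beta and 50 nM biotinylated H3K9me3 peptide was read by AlphaScreen. Buffer was PBS pH 7.4 with 0.01% Tween-20. Incubations ran 30 min at room temperature, with 10 ug/mL donor/acceptor beads.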
G9a block – qHTS Assay for Inhibitors of Histone Lysine Methyltransferase G9a; Histone-lysine N-methyltransferase EHMT2 (Homo sapiens), Q96KQ7; 350,000 tested, 8.8% active; G9a H3K9 monomethylation, AlphaScreen, 2 h; Potency, µM (series often up to 102 µM), for the others: top-dose activity, negative = inhibition, most hits filed as inhibitors; AID 504332, 2011; further: on the % scale 0 is the no-effect control and ±100 the full control effect; nearly all actives have a fitted effect of over 75% in size
Target sequence (Q96KQ7 913-1193 limits assumed): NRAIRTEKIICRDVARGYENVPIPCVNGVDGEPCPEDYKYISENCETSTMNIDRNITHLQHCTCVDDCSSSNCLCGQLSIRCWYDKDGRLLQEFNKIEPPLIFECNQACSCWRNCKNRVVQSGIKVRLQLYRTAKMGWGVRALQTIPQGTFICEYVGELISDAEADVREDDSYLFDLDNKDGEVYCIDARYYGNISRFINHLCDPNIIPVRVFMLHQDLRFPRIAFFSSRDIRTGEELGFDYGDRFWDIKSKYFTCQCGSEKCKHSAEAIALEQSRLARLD
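Chemiluminescent proximity detection of H3K9 monomethylation, read after 10 min bead incubation in the dark. Reaction: 20 nM G9a, 500 nM biotin-H3K9 peptide, 20 uM SAM cofactor, 2 h, room temperature, following 15 min enzyme-compound preincubation.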
Sfp inh – qHTS Assay for Inhibitors of Bacillus subtilis Sfp phosphopantetheinyl transferase (PPTase); Potency, µM, inactives show largest response in the series, negative = inhibition, hits mostly inhibitors; 310,000 tested, 3.5% active; AID 1490, 2009; Biochemical Sfp PPTase activity, qHTS; 4'-phosphopantetheinyl transferase ffp (Bacillus subtilis), Q9F4F7;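 further: the enzyme is Sfp with the accession as filed and its product quenches rhodamine fluorescence; 0% = enzyme reaction without inhibitor and -100% = no enzyme wells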
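Step 1, compound plus 15 nM Sfp-PPTase, 15 min, room temperature. Step 2, add rhodamine-CoA (5 uM) and BHQ-2-YbbR (12.5 uM). Step 3, read 525/598 nm fluorescence at 0 and 30 min.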
JMJD2A Tudor – qHTS Assay for Inhibitors of JMJD2A-Tudor Domain | 390,000 tested, 4.4% active | AlphaScreen JMJD2A-Tudor / H3K4me3 peptide binding | Potency, µM (top dose mostly 114 µM), for the others: at the top dose activity change, negative = inhibition, hits mostly inhibitors; further: on the % scale 0 is the no-effect control and ±100 the full control effect; nearly all actives have a fitted effect of over 50% in size
BAZ2B block – qHTS Assay for Inhibitors of BAZ2B; AlphaScreen BAZ2B-H3K14Ac peptide displacement; Bromodomain adjacent to zinc finger domain protein 2B (Homo sapiens), Q9UIF8; Potency, µM (titrated, usually from 114 µM), without a hit: at the top dose activity change, negative = inhibition, most hits filed as inhibitors; AID 504333, 2011; 360,000 tested, 4.4% active; further: on the % scale 0 is the no-effect control and ±100 the full control effect; nearly all actives have a fitted effect of over 60% in size
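BAZ2B (50 nM) with biotin-H3(5-23)K14Ac peptide (50 nM) in PBS pH 7.4, 0.01% Tween-20, preformed 30 min, then compound 30 min at room temperature; top concentration 110uM. AlphaScreen streptavidin donor/nickel chelate acceptor beads (10 ug/mL final), 20 min dark, signal read.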
* hit, by the source's call; ? = inconclusive; . = no result shown; [ ] = dose if it differs, or a comment. The call rests on the fitted dose curve; in most records, active means well fitted curve in the direction sought with a large enough effect; inconclusive means small, poorly fitted or top-dose-only effect, or another doubt; inactive means no such curve, though single readings can be large; an effect the other way counts as inactive or inconclusive. Potency means the concentration at half of the fitted maximal effect.

SMILES	HP1b binding inh	G9a block	Sfp inh	JMJD2A Tudor	BAZ2B block
COC(=O)CC1C(=O)NCCN1C(=S)NC(=O)c1sc2ccccc2c1Cl (stereo not drawn)	11.9%	?	79.4µM*	0.7%[11.4 µM]	?
CC(C)CCCC(C)NC(C)C (stereo not drawn)	.	-29.1%[12.7 µM]	11.8%	.	.
NC(=O)COC(=O)c1cc(-c2ccco2)nc2ccccc12	6.0%	15.8µM*	-28.8%	-19.0%	-24.0%
COc1cc(/C=N/n2c(=S)[nH]nc(C)c2=O)cc([N+](=O)[O-])c1O	37.5%	11.3%	14.1µM*	?	-19.1%
CS(=O)(=O)c1ccccc1-c1nnc(NC(=O)c2ccco2)o1	14.1%	14.1µM*	.	20µM*	50.1µM*
Cc1cccc(-c2nc3nc(C)cc(NC(C)c4ccccc4)n3n2)c1 (stereo not drawn)	22.7%[57 µM]	-15.8%[59 µM]	.	-24.9%	-16.8%
S=C(Nc1ccc2c(c1)OCCO2)Nc1ccccc1Cl	1.0%	79.4µM*	17.8%	-7.5%	-17.6%
Cc1sc2nc(SCc3nc(-c4ccccc4)no3)n(-c3ccccc3)c(=O)c2c1C	20.8%	3.16µM*	-5.8%	11.6%	1.0%
COc1ccc(CN2CCCC(C(=O)N3CCCCC3)C2)cc1OC (stereo not drawn)	9.2%	2.82µM*	-1.1%	20µM*	70.8µM*
CCc1ccc(CNC(=O)C2CCCN(c3nnc(C)c4c(C)n(-c5ccc(OC)cc5)nc34)C2)cc1 (stereo not drawn)	-13.7%	10µM*	.	?	-28.1%
COc1ccc(C(NC(=O)c2ccco2)c2ccc(OC)c(OC)c2)cc1 (stereo not drawn)	4.4%	3.9%[12.7 µM]	3.8%	-11.3%	2.9%
Fc1ccc(Nc2ncnc3onc(-c4ccc(Cl)cc4)c23)cc1Cl	101.8%	26.7%[59 µM]	.	18.9%	6.5%
CC(Sc1nc2cc([N+](=O)[O-])ccc2n1-c1ccc(F)cc1)C(=O)NCc1ccc2c(c1)OCO2 (stereo not drawn)	-12.9%	?	2.24µM*	?	?
CCOC(=O)c1ccc(NC(=O)CC2C(=O)N(c3cccc(OC)c3)C(=O)N2Cc2ccc(OC)cc2)cc1 (stereo not drawn)	25.7%	-2.5%[59 µM]	.	-16.6%	-14.9%
COc1cc(C2=N/C(=C\c3ccccc3)C(=O)O2)cc(OC)c1OC	.	.	11.7%	.	.
Cc1cc(-c2n[nH]c(=S)n2/N=C/c2cc([N+](=O)[O-])ccc2Cl)n[nH]1	?	1.78µM*	-26.0%	7.94µM*	?
O=C(N/C(=C\c1ccc(-c2ccccc2)o1)C(=O)N1CCOCC1)c1ccccc1	-24.1%	50.1µM*	-2.5%	56.2µM*	-32.3%
COc1ccc(/C=C/c2n[nH]c(=O)c(C#N)c2C)cc1	0.0%	44.7µM*	13.5%	-10.3%	1.0%
CC(C)CNc1ncnc2c1sc1nc(N3CCOCC3)c3c(c12)CC(C)(C)OC3	10.1%	-8.3%	24.1%	-10.1%	8.3%
COc1ccccc1NC(c1cccnc1)c1ccc2cccnc2c1O (stereo not drawn)	?	1.41µM*	20µM*	22.4µM*	14.1µM*
Cc1ccc(C(=O)NC(=S)Nc2ccc3c(c2)OCCO3)c(C)c1	13.8%	?	1.0%	?	?
CC(C)(C)c1ccc(C(=O)N/C(=C\c2cccs2)C(=O)N2CCOCC2)cc1	26.4%	18.1%[59 µM]	3.0%	-3.2%	0.0%
Cc1onc(-c2c(F)cccc2Cl)c1C(=O)Nc1cccc(S(=O)(=O)NCc2ccco2)c1	-18.3%	56.2µM*	-0.3%	-32.9%	.
CCOC(=O)C1(Cc2cccc(OC)c2)CCCN(C(=O)c2cc(C)on2)C1 (stereo not drawn)	27.6%	?	21.5%	-0.7%	-2.9%
COCCn1c(=O)c(-c2ccc(Cl)cc2)nc2cnc(N(C)C)nc21	.	13.0%[0.501 µM]	1.5%	.	.
SMILES	HP1b binding inh	G9a block	Sfp inh	JMJD2A Tudor	BAZ2B block
CCCCC(=O)Nc1cccc(NC(=S)NC(=O)C(C)C)c1	5.1%	28.2µM*	?	?	0.6%
COC(=O)C(NS(N)(=O)=O)C(C)C (stereo not drawn)	34.9%	.	8.2%	-12.4%	.
CC1=C(c2ccc(Cl)cc2)S(=O)(=O)N=C1N1CCN(c2cccc(C)c2)C(C)C1 (stereo not drawn)	23.9%	-53.4%[59 µM]	.	-20.9%	-7.3%
COc1ccc(C(=O)CN2CCN(S(=O)(=O)c3ccc(F)cc3)CC2)cc1	29.4%	?	.	-6.2%	2.7%
Cc1ccc(S(=O)(=O)c2ccccc2)cc1S	.	3.55µM*	44.7µM*	.	3.8%
CC1=NN(c2ccccc2)C(=O)/C1=C/c1c(O)n(-c2ccc(F)c(Cl)c2)[nH]c1=O	?	?	?	50.1µM*	35.5µM*
O=C(CN1C(=O)C2CCCCN2c2ccc(C(=O)N3CCCC3)cc21)NCc1ccccc1F (stereo not drawn)	29.2%[57 µM]	4.2%[59 µM]	.	-9.9%	1.0%
Cc1cc[n+](CC(=O)c2ccc(NC(=O)c3ccccc3)cc2)c2ccccc12	13.1%	39.8µM*	-6.0%	?	?
COc1cc(C2CC(=O)NC(SCC(=O)Nc3ccccc3C)=C2C#N)ccc1O (stereo not drawn)	26.5%	-3.7%[59 µM]	3.7%	-8.7%	-6.4%
CCOC(=O)c1ccc2ncc3c(-c4ccccc4)nn(-c4ccc(F)c(Cl)c4)c3c2c1	20.1%	4.0%[59 µM]	.	2.3%	.
COc1cccc(C(=O)Nc2cc(-c3cn4cccnc4n3)ccc2C)c1OC	18.4%[57 µM]	11.9%[59 µM]	.	-18.4%	3.1%
Oc1c(Cl)cc(Cl)cc1/C=N/c1nc(-c2ccc(Cl)cc2)cs1	-6.1%	?	22.6%	?	-26.4%
O=C(O)CC/C(=C\c1ccc(N2CCCC2)c([N+](=O)[O-])c1)c1nc2ccccc2s1	?	12.6µM*	-19.1%	-35.2%[57.1 µM]	39.8µM*
COC(=O)c1ccc(C)c(N(CCO)CCO)c1	42.5%	25.1µM*	-4.5%	0.0%	-4.1%
CCOC(=O)N1CCN(C(=O)CN2C(=O)COc3ccc(C(C)(C)C)cc32)CC1	-3.4%	?	-9.6%	89.1µM*	38.1%
CC1(C)CC(NC(=O)c2ccc(Cl)c(S(=O)(=O)N(Cc3ccccc3)c3ccccc3)c2)CC(C)(C)N1	?	-5.1%[59 µM]	.	?	-2.3%
COc1cc(/C=C2\CC/C(=C\c3cc(OC)c(O)c(OC)c3)C2=O)cc(OC)c1O	?	2.51µM*	44.7µM*	44.7µM*	50.1µM*
COC(=O)/C(C#N)=C/c1c(N2CCN(c3ccc(OC)cc3)CC2)nc2c(C)cccn2c1=O	?	?	-1.2%	11.2µM*	?
COC(=O)c1[nH]c2ccccc2c1NC(=O)CN1CCN(c2cccc(OC)c2)C(C)C1 (stereo not drawn)	?	11.7%[2.33 µM]	-4.3%	15.8µM*	?
OCCNc1nc(Nc2ccccc2)nc2ccccc12	18.1%	?	-3.0%	-30.8%	4.0%
O=C1C(=O)N(C2CCS(=O)(=O)C2)C(c2cccc(O)c2)/C1=C(/O)c1ccc(Cl)cc1 (stereo not drawn)	-2.1%	31.6µM*	10.9%	?	79.4µM*
O=C(Nc1nnc(-c2ccco2)o1)c1ccc([N+](=O)[O-])s1	7.7%	44.7µM*	-11.2%	?	?
CC(c1ccccc1)N1CCn2c(nc3cc(NC(=O)c4cccs4)ccc32)C1 (stereo not drawn)	12.1%	?	4.8%	-13.4%	-2.3%
O=C(COC(=O)c1ccc(S(=O)(=O)NCc2ccco2)cc1)Nc1ccc(Cl)cn1	-31.2%	50.1µM*	-1.5%	?	56.2µM*
